Results published in PubChem BioAssay (NCATS).
Where “and” joins values, the source holds several entries; their conditions need not be identical. Equal values may be shown once. Results filed as inconclusive are left out. Calls of active or inactive are those of the source. Calls follow the shape of the full dose curve.

Assay: qHTS Assay for Lipid Storage Modulators (AID 1519); as to activity change, negative = inhibition: % is scaled to controls: 0 for no effect and ±100 for the full control effect
Conditions: Drosophila S3 cells, BODIPY lipid droplet/cell ratio, laser cytometry, cells loaded with oleic acid
Text: NIH Molecular Libraries Probe Production Centers Network [MLPCN]
NIH Chemical Genomics Center [NCGC]
Assay Submitter (PI): Beller, Mathias; Max-Planck-Institut fur Biophysikalische Chemie
NCGC Assay Overview: Storing lipids as a reservoir for energy or the anabolism of elementary metabolites is a common feature of probably all cells and is conserved from bacteria to humans. The universal cellular lipid storage organelle is the so-called lipid storage droplet (LD). Although ubiquitous, LDs share a simple structure composed of a hydrophobic core that harbors the storage lipids, which is shielded by a droplet-specific phospholipid monolayer to which proteins are attached. The current model of LD biogenesis involves an incorporation of the lipid core into the membrane leaflets of the endoplasmic reticulum (ER) followed by a subsequent budding-like maturation of a LD, which ultimately pinches off. Once released, LD volume can increase by localized lipogenesis or fusion of existing droplets. Storage lipids are re-mobilized enzymatically by lipase activity. Lipase regulation in the adipocyte is heavily studied and involves multiple components including catecholamine signaling, the LD-associated proteins Perilipin and comparative gene identification-58 (CGI-58) and at least two lipases named hormone sensitive lipase (HSL) and adipocyte triglyceride lipase (ATGL). LD regulation outside of the adipocyte is poorly understood and only few components are known. However, there is an urgent need to learn more about ectopic fat depots as mislocalized storage of lipids, for example in the liver or muscle, is an eminent health problem associated with insulin resistance or the metabolic syndrome. We developed a laser-scanning cytometer assay to enable 1,536-well screening and combined the results of the small molecules screen with an RNAi database based on lipid storage.
NCGC Assay Protocol Summary:
We dispensed 4 uL of cells at 1.25 x 10^6 cells/mL into LoBase Aurora COC 1,536-well plates (black walled, clear bottom) with a bottle-valve solenoid-based dispenser (Aurora) to obtain 5,000 cells/well. Triacsin C (Sigma-Aldrich T-4540), an inhibitor of long-chain fatty acyl CoA synthetase that blocks synthesis of triglycerides, was used as a positive control for lipid under-storage. A total of 23 nL of compound solution of different concentrations were transferred to the assay plates using a Kalypsys pin tool equipped with a 1,536-pin array containing 10-nL slotted pins (FP1S10, 0.457-mm diameter, 50.8 mm long; V&P Scientific). One microliter of oleic acid (400 uM) was added, and the plate was lidded with stainless steel rubber gasket lined lids containing pinholes. […] Fluorescence was detected by excitation of the fluorophores with a 488-nm laser on an Acumen Explorer (TTP Lab Tech). The total intensity in channel 1 (500-530 nm) reflected lipid droplet accumulation. […] The ratio of the total intensity in PMT channel 1 over total intensity of channel 3 was also calculated. Percent activity was computed relative to an internal control (100% inhibited lipid droplet deposition due to the presence of 20 uM Triacsin C), which was added to 32 wells/plate.

[1] = measured here: cell count channel max response
[2] = measured here: lipid channel max response

| Compound | activity change, negative = inhibition (at 25.7 µM (top of the series)) | activity change, negative = inhibition (at 57.5 µM (top of the series)) | max response [1] | max response [2] |
| --- | --- | --- | --- | --- |
| O=C(CCCN1CCN(c2ccccn2)CC1)c1ccc(F)cc1 | 0.351% (inactive) | 15.3% (inactive) | -7.79% and 5.38% | -10.2% and 27.2% |
| Nc1ccc(S(=O)(=O)NC(=O)c2ccccc2)cc1 | 2.01% (inactive) | 8.83% (inactive) | -14.6% and 20.6% | -13.2% and 26.2% |
| CN(C)CCCN1c2ccccc2Sc2ccc(Cl)cc21 | -3.35% (inactive) | 10.9% (inactive) | -15.1% and 7.95% | -17.6% and 24.6% |
| CCCCOC(=O)c1ccc(O)cc1 | -2.55% (inactive) |  | -1.21% | -4.1% |
| O=C(Oc1ccccc1C(=O)O)c1ccccc1O |  | 4.87% (inactive) | -1.82% | 6.63% |
| CN(C)CCOC(C)(c1ccccc1)c1ccccn1 (configuration not stated) |  | 3.29% (inactive) | -15.9% | -9.47% |
| CC(C(O)c1ccc(O)cc1)N1CCC(Cc2ccccc2)CC1 (configuration not stated) |  | 3.33% (inactive) | 9.6% | 16% |
| O=C1c2c(O)cccc2Cc2cccc(O)c21 |  | 2.53% (inactive) | 14.4% | 20.2% |
| CCN(CC)C(C)CN1c2ccccc2Sc2ccccc21 (configuration not stated) |  | 2.47% (inactive) | -20.9% | -15.4% |
| CCCCCCCCCCCCCCCCCCOCC(O)CO (configuration not stated) |  | 4.1% (inactive) | 15.6% | 19.9% |
| CCCn1cnc2c1c(=O)n(CCCCC(C)=O)c(=O)n2C |  | 0.49% (inactive) | 51.1% | 50.9% |
| CC12CCC(CC1)C(C)(C)O2 |  | 2.95% (inactive) | -6.11% | -2.37% |
| Oc1cccc(O)c1 |  | 4.72% (inactive) | 10.3% | 16.6% |
